# Source: PubChem BioAssay
# Tested on: Wnt5a (protein binding on small-molecule microarray)
# Assay: Wnt5a binders on small-molecule microarray, primary screen, biophysical, 635/667 nm fluorescence (AID 1142);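 further: fluorescence read at 667 nm with signal to noise per printed feature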
# Details: 635 nm fluorescence, higher = more signal
row,Structure (SMILES),composite z-score
1,CC(C)[Si](C#C[Si](C(C)C)(C(C)C)C(C)C)(O[C@H](C)c1cn(Cc2cccc(Cl)c2)nn1)C(C)C,-0.0078
2,CC(C)(C)OC(=O)CC[C@]1(C(=O)N2CCCCC2)N=C(c2ccc(OCCCO)cc2)O[C@H]1c1ccccc1CN=[N+]=[N-],1.13
3,CCOC(=O)C[C@H]1[C@H](OC(=O)Cc2ccc3c(c2)OCO3)[C@@H](NC(=O)c2ccccc2)c2cc(OCCCO)ccc2N1C(=O)c1ccc2ccccc2n1,-0.112
4,CC(C)CCC[C@@H](C)[C@H]1CC[C@@]2(C)C3=C(CC[C@]12C)[C@@]1(C)CC[C@H](OC(=O)c2ccc(N)cc2)C(C)(C)C1CC3 (stereo partly drawn),0.279
5,C=CCC(OC(C)=O)[C@@H]1[C@@H](N(Cc2cccc3ccccc23)C(=O)c2ccc(C)cc2)c2cc(OCCCO)ccc2N1C(=O)c1ccc2ccccc2c1 (stereo partly drawn),0.0228
6,COC(=O)C(CC#Cc1ccc2c(c1)[C@]1(C(=O)N2)[C@H](c2ccccc2OCCO)N2[C@H](c3ccccc3)[C@H](c3ccccc3)OC(=O)[C@H]2[C@@H]1C(=O)Nc1nc2ccccc2s1)C(=O)OC,0.384
7,C=CCOC(=O)[C@@H]1[C@H]2C(=O)O[C@H](c3ccccc3)[C@H](c3ccccc3)N2[C@H](c2ccc(OCCOC(=O)[C@@H]3C[C@@H]4C(=O)N5CCC[C@H]5C(=O)N4[C@@H]3c3cccc(OCCO)c3)cc2)[C@@]12C(=O)Nc1ccc(I)cc12,0.667
8,COc1ccc(C(=O)Nc2ccc(CN3C(=O)[C@]4(O[C@H](CCn5cc([C@H](O)c6ccccc6)nn5)[C@@H]([Si](C)(C)c5ccc(OC)cc5)[C@@H]4C)c4ccccc43)cc2)cc1,-0.0249
